Source: PubChem BioAssay (Tox21)
Records with an inconclusive call do not appear. Calls of active or inactive are those of the source. Calls come from the whole dose curve.
% is set by controls: 0 for no effect and ±100 for the full control effect.

Experiment: qHTS assay for small molecule agonists of the antioxidant response element (ARE) signaling pathway - cell viability counter screen (AID 743203); note: nearly all actives have a fitted effect of over 55% in size
Conditions: ARE-bla HepG2 viability, CellTiter-Glo luminescence, 16 h; series mostly up to 73.3 µM; viability change, negative = cytotoxic: at the top concentration
Method in brief: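 ATP content via CellTiter-Glo luminescence served as the viability measure. Cells: ARE-bla HepG2, 2,000 per well. Exposure: 16 hrs, 37C/5% CO2.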
With `CC1CCc2cc(F)cc3c(=O)c(C(=O)O)cn1c23` (stereo not given) the “viability change, negative = cytotoxic” value was 9.12% (inactive). For `CC(=O)O[C@H]1C[C@@H]2CC[C@@H]3[C@H](CC[C@@]4(C)[C@H]3C[C@H]([N+]3(C)CCCCC3)[C@@H]4OC(C)=O)[C@@]2(C)C[C@@H]1N1CCCCC1`, the “viability change, negative = cytotoxic” value was 6.25% (inactive). In the case of `CN(C)CC[C@@H](c1ccc(Br)cc1)c1ccccn1`, the “viability change, negative = cytotoxic” value was -2.33% (inactive). In the case of `CC(C)NCC(O)c1cc(O)cc(O)c1` (stereo not given), the “viability change, negative = cytotoxic” value was -7.86% (inactive). For `CCN1CCC[C@H]1CNC(=O)c1c(OC)ccc(Br)c1OC`, the “viability change, negative = cytotoxic” value was -5.93% (inactive). With `CCCC(=O)OCC` the “viability change, negative = cytotoxic” value was 0.959% (inactive). For `Cc1cc(CC(=O)O)c(C)n1-c1ccc(Cl)cc1`, the “viability change, negative = cytotoxic” value was 4.92% (inactive). In the case of `COc1ccc2[nH]c(S(=O)Cc3ncc(C)c(OC)c3C)nc2n1` (stereo not given), the “viability change, negative = cytotoxic” value was 16.7% (inactive). In the case of `CC(C)(C)c1ccc(S)cc1`, the “viability change, negative = cytotoxic” value was 5.83% (inactive). For `CCN(CC)CCOc1ccc2c(c1)C(=O)c1cc(OCCN(CC)CC)ccc1-2`, the “viability change, negative = cytotoxic” value was -27.4% (inactive). With `CC(C)(C)c1cc(CO)cc(C(C)(C)C)c1O` the “viability change, negative = cytotoxic” value was -9.14% [at 94.8 µM] (inactive). With `CC(C)CC=O` the “viability change, negative = cytotoxic” value was 4.82% (inactive). With `COc1cc(C(C)(C)C)c(O)c(C(C)(C)C)c1` the “viability change, negative = cytotoxic” value was -0.0231% (inactive). With `Nc1ccc(C(=O)N2CC3CC(CN(Cc4ccccc4)C3)C2)cc1` the “viability change, negative = cytotoxic” value was -2.92% (inactive). In the case of `O=S(=O)(O)c1ccc(O)c2ncccc12`, the “viability change, negative = cytotoxic” value was 8.35% (inactive).
